Sampled rows, rich in hits. Any-hit rate of the full collection: about 19%.
KB-V1 cytotox: KB-V1 MDR subline cytotoxicity. KB-V1 MDR cells viability, CellTiter-Glo, 72 h. Potency, µM (doses to about 46.1 µM), most hits filed as cytotoxic. 3.4% of 400,000 active. AID 1347076; further: nearly all actives have a fitted effect of over 60% in size
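KB-V1 MDR subline cells in DMEM (phenol-red free, 10% FBS) exposed to compounds in qHTS concentration series for 72 h at 37 degrees C. Viability read by CellTiter-Glo luminescence; concentration-effect curves fitted after normalization and correction.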
HT1080NT lethal: kills 2HG-producing HT-1080-NT fibrosarcoma cells. HT-1080-NT fibrosarcoma viability, CellTiter-Glo ATP luminescence, 48 h. Potency, µM (series often up to 46.1 µM), hits mostly cytotoxic. 1.6% of 360,000 active. AID 686970;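 further: NT is the 2HG producing partner of a matched IDH1 knockdown line; nearly all actives have a fitted effect of over 55% in size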
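HT-1080-NT; 750 cells/well; 5% FBS RPMI; 48 h compound, 37 degrees C; CellTiter-Glo luminescence; curve fitting and curve-class assignment.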
TDP1 cell CPT: growth inhibition of DT40 Tdp1-/-;hTDP1 cells with camptothecin (screen for TDP1 inhibitors); chicken DT40 Tdp1-/-;hTDP1 cells + 20 nM CPT, ATP luminescence, 48 h; Potency, µM (top dose mostly 46.2 µM), actives largely listed as inhibitors; 12% of 420,000 active; AID 686979; further: nearly all actives have a fitted effect of over 55% in size
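Chicken DT40 Tdp1-/- cells complemented with human TDP1, 400 cells/well, exposed to compounds plus 20 nM camptothecin for at least 48 h at 37 C; viability read as ATP content by CellTiter-Glo luminescence.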
DT40 TDP1 no CPT: qHTS for Inhibitors of human tyrosyl-DNA phosphodiesterase 1 (TDP1): qHTS in cells in absence of CPT | AID 686978, 2013 | Potency, µM (highest dose often 46.2 µM), most hits filed as inhibitors | DT40 Tdp1-/- hTDP1 cells, no CPT, ATP luminescence, 48 h | 15% of 420,000 active; further: nearly all actives have a fitted effect of over 55% in size
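Seeded 400 DT40-hTDP1 cells/well (vehicle DMSO, no 20 nM CPT); pinned compounds; ≥48 hr at 37 °C; CellTiter-Glo luminescence as viability measure.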
KB-3-1 tox: kills parental KB-3-1 adenocarcinoma cells; 1.4% of 400,000 active; AID 1347075; Potency, µM (series often up to 46.1 µM), most hits filed as cytotoxic; KB-3-1 viability, CellTiter-Glo ATP luminescence, 72 h; further: nearly all actives have a fitted effect of over 60% in size
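Viability of parental KB-3-1 cells, measured by CellTiter-Glo luminescence, followed a 72 h incubation at 37 °C with pinned compounds in phenol-red-free DMEM containing 10% FBS.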
HT1080 IDH1KD tx: kills HT-1080 cells with IDH1 knockdown; 2% of 360,000 active; AID 686971; Potency, µM (series often up to 46.1 µM), hits mostly cytotoxic; HT-1080 IDH1 knockdown viability, ATP luminescence, 48 h
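Luminescent ATP read-out (CellTiter-Glo, 10 min at room temperature) after 48 h compound exposure at 37 °C gave viability of IDH1-knockdown HT-1080 cells. Activity was normalised to DMSO and cell-free wells, then fitted as concentration-response curves.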
Numbers stand for hits; - = inactive; ? = inconclusive; . = no result shown; [ ] = remark or other dose. The call rests on the fitted dose curve; in most records, active means well fitted curve in the direction sought with a large enough effect; inconclusive means small, poorly fitted or top-dose-only effect, or another doubt; inactive means no such curve, though single readings can be large; an effect the other way counts as inactive or inconclusive.

SMILES	KB-V1 cytotox	HT1080NT lethal	TDP1 cell CPT	DT40 TDP1 no CPT	KB-3-1 tox	HT1080 IDH1KD tx
O=C(NC(c1cccnc1)C(F)(F)F)c1cc(COc2ccc3c(c2)CCCC3)on1 (stereo not given)	?	-	4.1µM	2.6µM	21µM	-
COc1cc(/C=N/NC(=O)COc2c(C)cc([N+](=O)[O-])cc2C)ccc1OC(=O)c1ccccc1Br	-	-	?	?	-	-
COc1cccc(-n2cc(C(=O)NCCc3ccc(C)cc3)c3ccccc3c2=O)c1	.	.	8.2µM	10.3µM	.	.
CC(=O)Nc1nc2ccccc2n1Cc1ccccc1C	-	?	9.2µM	13µM	?	?
C/C(=N\OCC(=O)OCC(=O)N(C)c1ccccc1)c1ccc2c(c1)OCO2	-	-	-	-	-	-
NC(=S)NCCC[C@H](N)C(=O)O	.	.	-	-	.	.
COc1ccc(C(C(=O)NCC2CCCO2)N(C(=O)CNC(=O)c2cccs2)c2ccc(C)cc2)cc1OC (stereo not given)	?	-	-	-	-	-
Cc1noc(C)c1CSCC(=O)N(C)CC(=O)Nc1ccc(Cl)c(Cl)c1	5.8µM	-	?	?	-	-
COc1ccccc1OCc1ccc(C(=O)Nc2ccc(C)c(C)c2)o1	.	.	23.1µM	?	.	.
COc1cccc(C#Cc2ccc3c(c2)O[C@H](CN(C)C)[C@@H](C)CN([C@@H](C)CO)S3(=O)=O)c1	-	-	?	?	-	-
CCOC(=O)c1c(C)[nH]c(C)c1S(=O)(=O)N(C)CC(=O)N1CCN(c2cccc(C)c2C)CC1	-	.	18.4µM	?	-	.
COc1ccc(CNc2nc(NCc3ccc(OC)c(OC)c3)n(C(=O)c3cccs3)n2)cc1OC	?	?	16µM	15µM	-	?
O=C(NCCCN1CCOCC1)c1ccc2c(=O)n(-c3ccc(F)c(Cl)c3)c(=S)[nH]c2c1	-	-	-	?	-	-
O=C(NNc1nc2c(F)cccc2s1)c1ccc(F)cc1	-	-	?	?	?	?
CCOc1ccccc1OCC(=O)Nc1cc(S(=O)(=O)N2CCCCC2)ccc1OC	?	-	?	?	-	-
Cc1ccc(S(=O)(=O)N2CCCC2)cc1[N+](=O)[O-]	-	-	-	-	-	-
CCOC(=O)Cc1ccc(NC(=O)Nc2cc3c(cc2N2CCCCC2)n(C)c(=O)n3C)cc1	-	.	4.6µM	2.6µM	-	.
CCN(CC)c1nn2c(=O)c(C(=O)NCc3cccc(C)c3)cnc2s1	.	.	?	16.4µM	.	.
CCOC(=O)C1CCCN(C(=O)c2nn(-c3ccc(OC)cc3)c(=O)c3c2c2ccccc2n3C)C1 (stereo not given)	-	.	-	?	-	.
O=C1NC(Cc2ccccc2)c2nc3ccccc3c(=O)n2-c2cc3ccccc3cc21 (stereo not given)	?	?	13µM	13µM	13µM	9.2µM
CCOC(=O)C1CCN(C(=S)Nc2ccccc2)CC1	-	-	?	-	-	-
O=C(O)CCSCCC(=O)O	-	-	-	-	-	-
CC(=O)Nc1ccc(S(=O)(=O)N(Cc2ccccc2)c2ccccc2F)cc1	-	-	-	?	-	-
c1csc(C2Nc3cccc4cccc(c34)N2)c1	-	-	16µM	?	-	-
CCOC(=O)C1CCN(C(=O)COC(=O)c2ccc(=O)n(Cc3ccccc3)n2)CC1	-	-	-	-	-	-
SMILES	KB-V1 cytotox	HT1080NT lethal	TDP1 cell CPT	DT40 TDP1 no CPT	KB-3-1 tox	HT1080 IDH1KD tx
CCC(=O)c1ccc(OCC(=O)OCC(=O)NCCCc2ccccc2)cc1	-	-	-	-	-	-
Cc1ccc2c(c1)NC(=O)C(CC(=O)NCCCN1CCN(c3cc(C)ccc3C)CC1)O2 (stereo not given)	?	-	8.2µM	7.3µM	?	-
CN1C2Cc3c(n(C)c4ccccc34)C1CC=C2CO (stereo not given)	-	-	-	-	-	-
c1ccc(CN=C(NCc2ccccc2)NCc2ccccc2)cc1	-	?	2.3µM	2.9µM	?	16µM
CCCC(C(=O)NCc1cccc(Cl)c1)N1Cc2ccccc2C1=O (stereo not given)	-	.	?	12µM	-	.
O=C(COC(=O)c1cccc([N+](=O)[O-])c1)Nc1ccc(Cl)cn1	-	-	-	-	-	-
O=C(Cc1n[nH]c(=O)c2ccccc12)OCC(=O)c1ccccc1	?	-	-	-	?	-
CCOc1ccc(S(=O)(=O)N2CCN(c3cc(Cl)ccc3Cl)CC2)c2ccccc12	?	.	.	.	-	.
CCOC(=O)N1CCN(C(=O)COC(=O)CNC(=O)c2ccc(C)cc2)CC1	-	-	-	-	-	-
CC(C)=CCc1c(-c2ccc(O)cc2O)oc2cc3c(c(O)c2c1=O)C=CC(C)(C)O3	-	-	23.1µM	23.1µM	-	-
CCSc1ccc([C@@H]2[C@@H]3C(=O)N(C)C(=O)[C@@H]3[C@]3(C(=O)OC)CCCCN23)cc1	-	-	16.4µM	?	-	-
COc1ccc(OCCOC(=O)c2ccc(F)c(S(=O)(=O)N3CCOCC3)c2)cc1	?	-	-	-	-	-
COc1ccc(N(CC(=O)Nc2ccccc2C(=O)N2CCCC2)S(=O)(=O)c2ccccc2)cc1	?	-	21µM	16µM	-	-
Cc1ccc(S(=O)(=O)CC(CN2CCCCC2)N2CCCCC2)cc1 (stereo not given)	-	18µM	?	13µM	?	18µM
NC(=S)N/N=C/c1ccc2ccccc2c1	?	-	23µM	23µM	-	-
Cc1nc2c(-c3ccccc3)c(C)nn2c(C)c1CCC(=O)NCc1ccccc1Cl	-	.	-	?	-	.
OCc1nc2ccccc2n1CCCOc1ccc(Br)cc1	-	-	16µM	18µM	?	-
CNC[C@H](O)[C@@H](O)[C@H](O)[C@H](O)CO	.	.	-	-	.	.
CCOc1ccc(-c2c(=O)n(OCc3ccccn3)c3ccccc3[n+]2[O-])cc1	-	-	21µM	12µM	-	-
O=C(Nc1ccc(Br)cc1F)c1cc(S(=O)(=O)NC2CCCC2)ccc1F	.	.	21µM	16µM	.	.
Cc1nc2ccc(S(=O)(=O)NCC(=O)Nc3ccc(F)cc3)cc2s1	-	-	-	-	-	-
CC(C)c1ccccc1OCC(=O)Nc1cc(S(=O)(=O)N2CCOCC2)ccc1N1CCCC1	-	-	?	15µM	-	-
CN1CCN(c2ncc3ncc(=O)n(C[C@H]4CCCO4)c3n2)CC1	.	.	-	-	.	.

Screening results (PubChem)
